Sampled rows, rich in hits. Any-hit rate of the full collection: about 11%.
ALDH1A1 block = inhibitors of human aldehyde dehydrogenase 1A1 | Purified ALDH1A1, NADH fluorescence, propionaldehyde substrate | AID 1030 | Potency, µM (doses to about 75.3 µM), without a hit: at the top dose activity, negative = inhibition, actives largely listed as inhibitors | 7.3% of 220,000 active; active = well fitted inhibition curve with a large enough effect, not every such curve was filed as active; inconclusive = small, poorly fitted or top-dose-only effect, or another doubt; inactive = no such curve, though single readings can be large or run the other way;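 also: potency is read from the fitted curve at half-maximal effect; plate controls were no enzyme wells and a reference inhibitor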
IMPase Li cell = cell-permeable IMPase inhibitors with lithium potentiation | Potency, µM (titrated, usually from 59.4 µM), inactives show top-dose activity, negative = IMPase inhibition, hits mostly inhibitors | CHO-M1 cells, IP1 TR-FRET (IP-One), carbachol + lithium | 0.35% of 210,000 active;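 also: IP1 builds up when IMPase is blocked and the TR-FRET signal falls; potency is read from the fitted curve at half-maximal effect; plate controls were basal vehicle for no effect and high inhibitor control for full effect; nearly all actives have a fitted effect of over 50% in size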
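CHO cells stably expressing M1 receptor (2000/well, cultured 16–30 h) treated 30 min at 37C with compound plus low lithium. Cytosolic IP1 by TR-FRET (665/620 ratio and 620 channel) after 10 min lysis; AC50 by Hill fit.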
HPGD inh = blocks human HPGD enzyme activity | P15428 | purified HPGD, NADH fluorescence kinetic, PGE2 substrate | Potency, µM, for inactives: at the highest dose activity change, negative = inhibition, actives largely listed as inhibitors | 4.3% of 150,000 active | AID 894; active = well fitted inhibition curve with a large enough effect, not every such curve was filed as active; inconclusive = small, poorly fitted or top-dose-only effect, or another doubt; inactive = no such curve, though single readings can be large or run the other way; also: potency is read from the fitted curve at half-maximal effect
Target sequence (P15428 whole entry, looked up): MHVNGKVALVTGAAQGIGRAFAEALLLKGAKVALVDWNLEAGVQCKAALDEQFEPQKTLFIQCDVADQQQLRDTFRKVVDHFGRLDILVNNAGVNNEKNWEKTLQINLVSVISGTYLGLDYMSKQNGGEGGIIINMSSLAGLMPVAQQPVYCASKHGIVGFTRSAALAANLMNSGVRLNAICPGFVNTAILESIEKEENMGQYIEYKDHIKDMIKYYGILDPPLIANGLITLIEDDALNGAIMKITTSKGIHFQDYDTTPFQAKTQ
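20 nM HPGD preincubated 15 min at room temperature with compound in 50 mM Tris-HCl pH 8, 0.01% Tween 20. Started with 1 mM NAD+ and 30 uM prostaglandin E2; NADH fluorescence (360/450 nm) read 5 times over 30-s intervals, last minus first.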
ALOX12 inhib = blocks human 12-lipoxygenase activity; purified 12-hLO, xylenol orange hydroperoxide absorbance; Potency, µM (doses to about 57.1 µM), inactives show top-dose activity change, negative = inhibition, hits mostly inhibitors; 0.12% of 150,000 active; AID 1452; P18054; also: potency is read from the fitted curve at half-maximal effect; nearly all actives have a fitted effect of over 55% in size
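150 nM 12hLO, 25 mM Hepes pH 7.0 + 0.01% Triton X-100; cpd preinc 15 min RT; 40 uM arachidonic acid, 30 min RT; Fe-XO 30 min; A573/A405 ratio as read-out.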
PNC inhibitor = perinucleolar compartment assembly inhibition | PC3M PTB-GFP, PNC prevalence imaging, 16 h; active compounds read low | activity change (PNC), negative = inhibition, % at 10 µM | 3.1% of 140,000 active;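 active = readout at or below -70, meaning at least 70% loss of cells showing the perinucleolar compartment, a nuclear body marking cancer cells; inconclusive = readout between -30 and a set limit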;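 also: plate controls were DMSO wells for no effect and camptothecin positive control wells for full effect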
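Read-out is percentage of cells bearing a perinucleolar compartment, from automated 20x imaging of fixed, Hoechst-stained PC3M PTB-GFP cells. Cells were seeded 4 h, then exposed 16 h to compound (23 nl of library stock) in duplicate plates.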
IMPase inh = membrane-permeable compound that blocks inositol monophosphatase; CHO-M1 cells, IP1 accumulation, HTRF TR-FRET ratio; inhibition (IP1 accumulation), % at 46.1 µM; AID 901; 120,000 tested, under 10 active; P97697; active = well fitted curve in the direction sought with a large enough effect in the signal ratio, not every such curve was filed as active; inconclusive = small, poorly fitted or top-dose-only effect, or a change in a side signal; inactive = no such curve, though single readings can be large or run the other way; the % refers to the signal ratio;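 also: cells stimulated with carbachol in lithium chloride buffer; plate controls were DMSO basal wells for no effect and reference inhibitor wells for full effect; higher means more IMPase inhibition seen as more IP1 and lower FRET ratio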
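Carbachol-driven Gq signalling in CHO-M1 cells (2000/well) generates IP1. Compounds that block IMPase raise IP1 and so reduce the FRET signal from Eu-anti-IP1 and d2-IP1 after a 10 min room-temperature lysis.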
* = called active by the depositor; ? = inconclusive; / = no result shown; [ ] = remark or other dose. Unless noted, calls follow the shape of the dose curve; as a rule, active = well fitted curve in the direction sought with a large enough effect; inconclusive = small, poorly fitted or top-dose-only effect, or another doubt; inactive = no such curve, though single readings can be large; an effect the other way counts as inactive or inconclusive. Unless noted, % is scaled to controls: 0 for no effect and ±100 for the full control effect.

SMILES | ALDH1A1 block | IMPase Li cell | HPGD inh | ALOX12 inhib | PNC inhibitor | IMPase inh
Oc1ccccc1C(=S)N1CCCCC1 | ? | -5%[38.3 µM] | 14µM* | -4% | -5 | -3
CCC(C)OC(=O)c1[nH]c2c(c1C)C(=O)CC(c1ccc(N(C)C)cc1)C2 (stereo not given) | 3.5µM* | 40%[38.3 µM] | -13% | -7% | -23 | 11
CC1CCC2(CC1)NC(=O)N(CC(=O)c1cn(CCC#N)c3ccccc13)C2=O (stereo not given) | 7.1µM* | / | / | / | / | /
COCCCNCCOc1ccc(C)cc1[N+](=O)[O-] | ? | -1% | 0% | -3% | -19 | /
O=C(CSc1ncn[nH]1)c1ccccc1 | ? | 11%[38.3 µM] | 22µM* | -17% | 26 | -6
CN(C)S(=O)(=O)c1ccc(Cl)c(NC(=O)CSc2nc3c(cc2C#N)C(=O)CC(C)(C)C3)c1 | ? | 2% | -16% | 1% | -109* | /
CCN(CC)CCCn1c(=S)[nH]c2cc(OC)c(OC)cc2c1=O | 17% | 30%[38.3 µM] | -1% | 4% | ? | 0
COc1ccc(C(=O)Nc2cccc(C(=O)N3CCCC3)c2)cc1 | ? | 13%[38.3 µM] | -14% | -2% | ? | -2
CN(C)S(=O)(=O)c1ccc(Cl)c(NC(=O)COc2ccccc2[N+](=O)[O-])c1 | 6% | -13% | -3% | 2% | 3 | /
COc1ccc(-c2csc(C)n2)cc1 | 6% | 4% | -4% | -5% | -20 | 0
O=C(COc1cnc2ccccc2n1)NCCC1=CCCCC1 | 11µM* | 6%[38.3 µM] | -15% | 1% | 14 | -1
COc1ccc(CCNC(=O)Cc2cc(=O)[nH]c(=O)[nH]2)cc1OC | 6% | ? | -6% | 13% | 62 | 6
CN(C)C(=O)c1ccc(-c2cc(NCc3ccccc3)ncn2)cc1 | ? | -1% | / | / | / | /
Cc1cccc(N(C(=O)c2cnc3n(c2=O)CCS3)C2CCCCC2)c1 | -2% | 4% | -22% | 3% | 1 | -11
CCOC(=O)C1=C(C)OC(N)=C(C#N)C1c1c(C)nn(-c2ccc(C)cc2)c1Cl (stereo not given) | 8% | 12%[38.3 µM] | -16% | -22% | ? | -6
CC(=O)N1CC[n+]2c(-c3ccc(Cl)cc3Cl)csc21 | -15% | 2% | ? | -25% | 42 | /
Cc1ccc(-c2noc(COc3ccc(Br)c(C)c3)n2)cc1 | / | / | / | / | / | 4
